The values that follow come from PubChem BioAssay AID602350 (Broad Institute, 2012).

The experiment addresses Protein disulfide-isomerase (Homo sapiens) (UniProt P07237). Put plainly: inhibition of PDI-driven insulin aggregation – biochemical, turbidity, absorbance, cherry-picked samples, dose response (AID 602350).

Entries with a potency or affinity are not part of this list. Active and inactive are the calls of the source.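 Rule for the calls: active = absorbance falls by 30% or more versus neutral controls, with a potency fitted within twice the top valid dose; inconclusive = no clear call, values can overlap the other calls; inactive = change opposite to expected direction, plus the rest.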

Chain of Protein disulfide-isomerase (Homo sapiens) (P07237 whole entry, looked up): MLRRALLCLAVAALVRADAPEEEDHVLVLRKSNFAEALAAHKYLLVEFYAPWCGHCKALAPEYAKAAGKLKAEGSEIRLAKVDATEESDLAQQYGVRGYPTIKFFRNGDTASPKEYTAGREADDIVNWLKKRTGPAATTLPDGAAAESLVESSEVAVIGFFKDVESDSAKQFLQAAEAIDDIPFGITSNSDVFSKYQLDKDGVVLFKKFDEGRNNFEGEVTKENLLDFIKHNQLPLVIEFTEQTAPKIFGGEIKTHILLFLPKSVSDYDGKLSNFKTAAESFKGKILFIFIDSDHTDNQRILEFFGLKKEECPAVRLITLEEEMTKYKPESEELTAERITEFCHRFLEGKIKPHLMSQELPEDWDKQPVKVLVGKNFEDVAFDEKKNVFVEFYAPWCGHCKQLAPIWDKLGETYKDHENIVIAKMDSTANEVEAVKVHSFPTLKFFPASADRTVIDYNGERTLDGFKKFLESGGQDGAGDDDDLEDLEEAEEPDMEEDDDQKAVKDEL

As to `CC(=O)Nc1cccc(NC(=O)CCc2ccccc2)c1`, the result was inactive.

For the compound `O=C(OCc1ccc(-c2ccccc2)cc1)c1cccc(O)c1`, the compound was classed as inactive.

For `O=C(Nc1nc2ccccc2s1)c1cccc(S(=O)(=O)N2CCc3ccccc32)c1`, the call was inactive.

Turning to `C[C@H]1CN([C@@H](C)CO)C(=O)Cc2cc(NC(=O)Nc3ccccc3)ccc2O[C@@H]1CN(C)Cc1ccccc1`, the call was inactive.

Consider `CCN(CC)C(=O)CSc1nnc([C@H](Cc2c[nH]c3ccccc23)NC(=O)OC(C)(C)C)o1`, for which the outcome was inactive.

`Cc1ccc(N2CC(C(=O)N3CCCCCC3)CC2=O)cc1` (centres undefined): the compound was classed as inactive.

On to `C[C@@H]1CN([C@@H](C)CO)C(=O)Cc2cc(NC(=O)Nc3ccccc3)ccc2O[C@H]1CN(C)Cc1ccccc1`, for which the call was inactive.

Regarding `Cc1cccc(NC(=S)NCC23C=CC(O2)C2C(=O)N(c4ccc(Cl)cc4)C(=O)C23)c1` (centres undefined), the compound was called inactive.

For `Cc1cccc(C)c1NC(=O)CN1CCNCC1`, the outcome was inactive.

With `CCOC(=O)c1c(CN(C)C)n(-c2ccc(C)cc2)c2cc(Br)c(O)cc12`, the outcome was inactive.

For the compound `COc1cccc(/C=N/NC(=O)CNC(=O)C(c2ccccc2)c2ccccc2)c1O`, the compound was classed as inactive.

Consider `COc1ccc(S(=O)(=O)NCC(c2ccc(F)cc2)N2CCOCC2)cc1Br` (centres undefined), for which the result was inactive.

`O=C1CN(c2nc3ccccc3n3cnnc23)CC(=O)N1CCc1ccccc1`: the call was inactive.

With `Cc1ccc2c(=O)n3c(nc2c1)C(Cc1ccc(O)cc1)NC(=O)c1cccnc1-3` (centres undefined), the call was inactive.

Take `O=C(CSc1n[nH]c(-c2ccccc2)n1)Nc1ccccc1O`: the compound was called inactive.

Regarding `O=c1cc(CN2CCN(S(=O)(=O)/C=C/c3ccccc3)CC2)c2ccc(O)cc2o1`, the outcome was inactive.

As for `O=C(Cc1ccccc1)Nc1cccc(C(=O)N/N=C/c2ccco2)c1`, the result was inactive.

As to `CC(=O)c1ccc(OCc2cc(C(=O)N3CCCCC3c3cccnc3)no2)cc1` (centres undefined), the outcome was inactive.

Regarding `NC(=O)c1nsc(C(=O)N(CC(=O)NCc2ccc(F)cc2)Cc2ccco2)c1N`, the compound was classed as inactive.

On to `Oc1cccc(-c2nc3c4c(ncn3n2)-c2ccccc2CC42CCCC2)c1`, for which the compound was classed as inactive.

As to `CCCNC(=O)Cn1c(-c2ccc(F)cc2)cc(C(=O)OCC)c1C`, the call was inactive.

In the case of `O=C(Nc1nccs1)c1ccc(-c2ccccc2[N+](=O)[O-])o1`, the call was inactive.

As to `CCC(=O)N1CCc2cc(S(=O)(=O)CCC(=O)NCc3ccco3)ccc21`, the result was inactive.

In the case of `COc1ccc(Cl)cc1NC(=O)COC(=O)C1CC1`, the result was inactive.

Take `O=C(c1cc([N+](=O)[O-])ccc1N1CCOCC1)N1CCN(c2ccc([N+](=O)[O-])cc2)CC1`: the compound was called inactive.

`COc1ccc(CN(C)C[C@@H]2Oc3ccc(NC(=O)Nc4ccccc4)cc3CC(=O)N([C@H](C)CO)C[C@@H]2C)cc1`: the outcome was inactive.

Turning to `C[C@@H]1CN([C@@H](C)CO)C(=O)c2cccc(NS(C)(=O)=O)c2O[C@@H]1CN(C)Cc1ccc(Oc2ccccc2)cc1`, the outcome was inactive.

On to `CCOc1ccccc1CN1CCNC(=O)C1CC(=O)NCc1nccn1CC` (centres undefined), for which the compound was classed as inactive.

Take `O=C(/C=C/c1ccc(N2CCCCC2)c([N+](=O)[O-])c1)c1ccc(O)cc1`: the compound was classed as inactive.

Regarding `CC1CCc2sc(C(=O)N/N=C/C3CCCCC3)cc2C1` (centres undefined), the call was inactive.

As for `CCOC(=O)C1(CCOc2ccccc2)CCN(Cc2ccc(C(=O)OC)cc2)CC1`, the result was inactive.

Take `COc1cc(C(C)=O)ccc1OCC(=O)NCCCn1nc(C)cc1C`: the compound was called inactive.

Take `Cc1noc(C)c1S(=O)(=O)Nc1ccc2c(c1)CC(=O)N([C@@H](C)CO)C[C@H](C)[C@@H](CN(C)S(=O)(=O)c1ccc(F)cc1)O2`: the compound was called inactive.

In the case of `CC(=O)N(C)C1(c2nnnn2CCOC(=O)Nc2ccc(Cl)cc2)CCCCC1`, the compound was called inactive.

Regarding `COc1ccc(/C=C2\Sc3ccc(C(=O)NCCCN4CCCC4)cc3N(C)C2=O)cc1OC`, the result was inactive.

As for `CC1(c2ccc3ccccc3c2)NC(=O)N(CC(=O)Nc2cccc(S(=O)(=O)N3CCOCC3)c2)C1=O` (centres undefined), the outcome was inactive.

On to `CC1(C(=O)NS(=O)(=O)c2ccccc2Cl)CCN1C(=O)c1ccccc1CCc1ccccc1` (centres undefined), for which the compound was called inactive.

Consider `O=C1NC[C@H](Cc2ccccc2)N(C[C@H]2CCCN2C[C@H](Cc2ccc(O)cc2)N2C[C@H](Cc3ccc(O)cc3)N(CC3CCCCCC3)C(=O)C2=O)C1=O`, for which the outcome was inactive.

Turning to `CN(C)C(=O)CSc1n[nH]c(-c2ccco2)n1`, the compound was classed as inactive.
